Source: PubChem BioAssay AID1159580 (chemical genetic matrix, 2015)
The whole screen tested about 5,500 compounds, of which about 2,000 (36%) were called active. Inconclusive results (about 18%) are left out. No stated cut-off is given here; in the data, active means normalized growth mostly below about 0.91 (no sharp cut-off); inconclusive means no clear call, values can overlap the other calls; inactive means mostly above about 0.92. Some of the results follow.

Experiment: chemical genetic growth profiling, strain panel (AID 1159580);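 further: tested at 20 µM; growth read once vehicle control cultures reached saturation at 30 °C; 1 = growth at the plate median or of vehicle wells; lower values mean less growth of the strain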
Settings: growth OD
[1] = S. cerevisiae deletion strains, locus YHR030C, strain SLT2, hits give low values

Measured: normalized growth

NC(=O)c1ncn(C2O[C@H](CO)[C@@H](O)[C@H]2O)c1N (some centres undefined)
inactive: S. cerevisiae deletion strains, locus YAL021C, strain ccr4, hits give low values 1.04 | S. cerevisiae deletion strains, locus YAL026C, strain drs2, hits give low values 1.03 | S. cerevisiae deletion strains, locus YAL030W, strain snc1, hits give low values 1.03 | S. cerevisiae deletion strains, locus YBL061C, strain skt5, hits give low values 1.04 | S. cerevisiae deletion strains, locus YBR009C, strain hhf1, hits give low values 1.07 | S. cerevisiae deletion strains, locus YBR023C, strain chs3, hits give low values 1.02 | S. cerevisiae deletion strains, locus YBR171W, strain sec66, hits give low values 1.05 | S. cerevisiae deletion strains, locus YBR231C, strain swc5, hits give low values 1.04 | S. cerevisiae deletion strains, locus YBR279W, strain paf1, hits give low values 1.02 | S. cerevisiae deletion strains, locus YCL011C, strain gbp2, hits give low values 1.04 | S. cerevisiae deletion strains, locus YCL016C, strain dcc1, hits give low values 1.03 | S. cerevisiae deletion strains, locus YCL061C, strain MRC1, hits give low values 1.04 | S. cerevisiae deletion strains, locus YCL069W, strain vba3, hits give low values 1.03 | S. cerevisiae deletion strains, locus YCR088W, strain abp1, hits give low values 1.03 | S. cerevisiae deletion strains, locus YDL005C, strain med2, hits give low values 1.04 | S. cerevisiae deletion strains, locus YDL040C, strain nat1, hits give low values 1.03 | S. cerevisiae deletion strains, locus YDR001C, strain nth1, hits give low values 1.03 | S. cerevisiae deletion strains, locus YDR069C, strain doa4, hits give low values 1.03 | S. cerevisiae deletion strains, locus YDR137W, strain rgp1, hits give low values 1.04 | S. cerevisiae deletion strains, locus YDR159W, strain sac3, hits give low values 1.05 | S. cerevisiae deletion strains, locus YDR195W, strain ref2 1.02 | S. cerevisiae deletion strains, locus YDR297W, strain sur2, hits give low values 1.03 | S. cerevisiae deletion strains, locus YDR334W, strain swr1, hits give low values 1.04 | S. cerevisiae deletion strains, locus YDR335W, strain msn5, hits give low values 1.03 | S. cerevisiae deletion strains, locus YDR392W, strain spt3, hits give low values 1 | S. cerevisiae deletion strains, locus YEL003W, strain gim4, hits give low values 1.03 | S. cerevisiae deletion strains, locus YEL037C, strain rad23, hits give low values 1.03 | S. cerevisiae deletion strains, locus YEL061C, strain CIN8 (second series), hits give low values 1.03 | S. cerevisiae deletion strains, locus YER015W, strain faa2, hits give low values 1.04 | S. cerevisiae deletion strains, locus YER016W, strain bim1, hits give low values 1.03 | S. cerevisiae deletion strains, locus YER111C, strain swi4, hits give low values 1.04 | S. cerevisiae deletion strains, locus YER155C, strain BEM2 (second series), hits give low values 1.06 | S. cerevisiae deletion strains, locus YFR010W, strain ubp6, hits give low values 1.04 | S. cerevisiae deletion strains, locus YGL167C, strain pmr1, hits give low values 1.04 | S. cerevisiae deletion strains, locus YGL173C, strain kem1, hits give low values 1.04 | S. cerevisiae deletion strains, locus YGL227W, strain vid30, hits give low values 1.04 | S. cerevisiae deletion strains, locus YGL240W, strain doc1, hits give low values 1.06 | S. cerevisiae deletion strains, locus YGL253W, strain hxk2, hits give low values 1.04 | S. cerevisiae deletion strains, locus YHR013C, strain ard1, hits give low values 1.03 | S. cerevisiae deletion strains, locus YHR027C, strain rpn1, hits give low values 1.03 | [1] 0.991 | S. cerevisiae deletion strains, locus YHR079C, strain IRE1, hits give low values 1.01 | S. cerevisiae deletion strains, locus YHR142W, strain chs7, hits give low values 1.02 | S. cerevisiae deletion strains, locus YJL092W, strain hpr5, hits give low values 1.02 | S. cerevisiae deletion strains, locus YJL095W, strain BCK1 (second series), hits give low values 1.03 | S. cerevisiae deletion strains, locus YJL095W, strain BCK1, hits give low values 1.01 | S. cerevisiae deletion strains, locus YJL115W, strain asf1, hits give low values 1.03 | S. cerevisiae deletion strains, locus YJL129C, strain trk1, hits give low values 1.04 | S. cerevisiae deletion strains, locus YJL154C, strain vps35, hits give low values 1.02 | S. cerevisiae deletion strains, locus YJL164C, strain tpk1, hits give low values 1.02 | S. cerevisiae deletion strains, locus YJL166W, strain qcr8, hits give low values 1.05 | S. cerevisiae deletion strains, locus YJL187C, strain SWE1, hits give low values 1.03 | S. cerevisiae deletion strains, locus YJR066W, strain TOR1, hits give low values 0.949 | S. cerevisiae deletion strains, locus YKL160W, strain elf1, hits give low values 1.02 | S. cerevisiae deletion strains, locus YKR026C, strain gcn3, hits give low values 1.03 | S. cerevisiae deletion strains, locus YKR091W, strain srl3, hits give low values 1.03 | S. cerevisiae deletion strains, locus YLL001W, strain dnm1, hits give low values 1.04 | S. cerevisiae deletion strains, locus YLL026W, hits give low values 1.03 | S. cerevisiae deletion strains, locus YLL041C, strain sdh2, hits give low values 1.04 | S. cerevisiae deletion strains, locus YLR027C, strain aat2, hits give low values 1.03 | S. cerevisiae deletion strains, locus YLR113W, strain HOG1, hits give low values 0.993 | S. cerevisiae deletion strains, locus YLR221C, strain rsa3, hits give low values 1.03 | S. cerevisiae deletion strains, locus YLR258W, strain gsy2, hits give low values 1.04 | S. cerevisiae deletion strains, locus YLR262C, strain YPT6 (second series), hits give low values 1.05 | S. cerevisiae deletion strains, locus YLR320W, strain mms22, hits give low values 1.05 | S. cerevisiae deletion strains, locus YLR342W, strain FKS1, hits give low values 1.05 | S. cerevisiae deletion strains, locus YLR357W, strain rsc2, hits give low values 1.08 | S. cerevisiae deletion strains, locus YLR370C, strain arc18, hits give low values 1.05 | S. cerevisiae deletion strains, locus YLR384C, strain iki3, hits give low values 1.04 | S. cerevisiae deletion strains, locus YML120C, strain ndi1, hits give low values 1.01 | S. cerevisiae deletion strains, locus YMR058W, strain fet3, hits give low values 1.03 | S. cerevisiae deletion strains, locus YMR125W, strain sto1, hits give low values 1.04 | S. cerevisiae deletion strains, locus YMR129W, hits give low values 1.03 | S. cerevisiae deletion strains, locus YMR205C, strain PFK2, hits give low values 1.07 | S. cerevisiae deletion strains, locus YMR231W, strain pep5, hits give low values 1.03 | S. cerevisiae deletion strains, locus YNL071W, strain lat1, hits give low values 1.04 | S. cerevisiae deletion strains, locus YNL183C, strain NPR1, hits give low values 0.965 | S. cerevisiae deletion strains, locus YNL209W, strain ssb2, hits give low values 1.04 | S. cerevisiae deletion strains, locus YNL248C, strain rpa49, hits give low values 1.03 | S. cerevisiae deletion strains, locus YNL322C, strain KRE1 (second series), hits give low values 1.03 | S. cerevisiae deletion strains, locus YNR049C, strain mso1, hits give low values 1.04 | S. cerevisiae deletion strains, locus YOR001W, strain rrp6, hits give low values 1.02 | S. cerevisiae deletion strains, locus YOR070C, strain gyp1, hits give low values 1.03 | S. cerevisiae deletion strains, locus YOR080W, strain dia2, hits give low values 1.05 | S. cerevisiae deletion strains, locus YOR083W, strain WHI5, hits give low values 1.02 | S. cerevisiae deletion strains, locus YOR106W, strain vam3, hits give low values 1.03 | S. cerevisiae deletion strains, locus YOR231W, strain MKK1, hits give low values 1.01 | S. cerevisiae deletion strains, locus YOR265W, strain rbl2, hits give low values 1.04 | S. cerevisiae deletion strains, locus YOR270C, strain vph1, hits give low values 1.05 | S. cerevisiae deletion strains, locus YOR290C, strain snf2, hits give low values 0.974 | S. cerevisiae deletion strains, locus YPL051W, strain arl3, hits give low values 1.01 | S. cerevisiae deletion strains, locus YPL078C, strain atp4, hits give low values 1.03 | S. cerevisiae deletion strains, locus YPL106C, strain sse1, hits give low values 1.08 | S. cerevisiae deletion strains, locus YPL240C, strain hsp82, hits give low values 1.03 | S. cerevisiae deletion strains, locus YPL256C, strain CLN2, hits give low values 0.982

C/C(=N/Nc1c(Cl)cc(Cl)cc1Cl)c1cc(F)ccc1OC(=O)c1ccccc1F
inactive: S. cerevisiae deletion strains, locus YAL013W, strain DEP1, hits give low values 0.99 | S. cerevisiae deletion strains, locus YBR229C, strain ROT2, hits give low values 0.978 | S. cerevisiae deletion strains, locus YDL101C, strain DUN1, hits give low values 0.969 | S. cerevisiae deletion strains, locus YDL134C, strain PPH21, hits give low values 1.03 | S. cerevisiae deletion strains, locus YDR150W, strain NUM1, hits give low values 0.991 | S. cerevisiae deletion strains, locus YEL061C, strain CIN8, hits give low values 1.04 | S. cerevisiae deletion strains, locus YGR078C, strain PAC10, hits give low values 0.983 | [1] 1.04 | S. cerevisiae deletion strains, locus YHR087W, strain rtc3, hits give low values 0.978 | S. cerevisiae deletion strains, locus YJR043C, strain POL32, hits give low values 0.968 | S. cerevisiae deletion strains, locus YJR075W, strain HOC1, hits give low values 0.984 | S. cerevisiae deletion strains, locus YKL190W, strain CNB1, hits give low values 1.03 | S. cerevisiae deletion strains, locus YLR039C, strain RIC1, hits give low values 1.02 | S. cerevisiae deletion strains, locus YLR058C, strain SHM2 (second series), hits give low values 1.01 | S. cerevisiae deletion strains, locus YLR085C, strain ARP6, hits give low values 1.11 | S. cerevisiae deletion strains, locus YLR262C, strain YPT6, hits give low values 0.957 | S. cerevisiae deletion strains, locus YML094W, strain GIM5, hits give low values 1.01 | S. cerevisiae deletion strains, locus YMR219W, strain ESC1, hits give low values 0.966 | S. cerevisiae deletion strains, locus YMR263W, strain SAP30, hits give low values 0.996 | S. cerevisiae deletion strains, locus YNL128W, strain TEP1, hits give low values 1.03 | S. cerevisiae deletion strains, locus YNL153C, strain GIM3, hits give low values 0.953 | S. cerevisiae deletion strains, locus YNL298W, strain CLA4 (second series), hits give low values 1.07 | S. cerevisiae deletion strains, locus YNL322C, strain KRE1, hits give low values 1.01 | S. cerevisiae deletion strains, locus YNR030W, strain Alg12, hits give low values 1.03 | S. cerevisiae deletion strains, locus YOL006C, strain TOP1, hits give low values 1.06 | S. cerevisiae deletion strains, locus YPL055C, strain LGE1, hits give low values 0.981 | S. cerevisiae deletion strains, locus YPL241C, strain CIN2, hits give low values 0.972 | S. cerevisiae deletion strains, locus YPR135W, strain CTF4, hits give low values 0.962 | S. cerevisiae strains, strain wild type, hits give low values 1.03
